Measured values published in the supplement of paper PMC11026393.

Test system: H1299
Experiment: difference in mean normalized H2B-mRuby nuclear fluorescence intensity relative to DMSO control (normalized intensity difference (DMSO = 0)); higher = stronger increase in transgene reporter fluorescence
Conditions: 24 h
Procedure: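 Cancer cell lines stably expressing H2B-mRuby2 from a lentiviral PGK promoter were treated with each drug for 24 h and imaged on a Leica DMI8 (ex 541-551 / em 565-605 nm). Nuclei were segmented in CellProfiler. The value is the difference in mean per-nucleus normalized H2B-mRuby intensity versus DMSO-treated cells (about 3 repeats x 4 fields). Doxorubicin is itself fluorescent. Dasatinib is in nM.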

CC(=O)c1c(C)c2cnc(Nc3ccc(N4CCNCC4)cn3)nc2n(C2CCCC2)c1=O (concentration unit: uM)
difference (concentration: 0.1): -0.156
difference (concentration: 0.5): -0.266
difference (concentration: 1): -0.19
difference (concentration: 5): -0.0957
difference (concentration: 10): -0.0594

C=CCn1c(=O)c2cnc(Nc3ccc(N4CCN(C)CC4)cc3)nc2n1-c1cccc(C(C)(C)O)n1 (concentration unit: uM)
difference (concentration: 0.1): 0.0483
difference (concentration: 0.5): 0.108
difference (concentration: 1): 0.027
difference (concentration: 2.5): -0.00187
difference (concentration: 5): -0.0335

CNC(=O)c1ccccc1Sc1ccc2c(/C=C/c3ccccn3)n[nH]c2c1 (concentration unit: uM)
difference (concentration: 1): -0.0324
difference (concentration: 2.5): 0.0393
difference (concentration: 5): 0.159
difference (concentration: 10): 0.14
difference (concentration: 20): 0.156

O=c1[nH]cc(F)c(=O)[nH]1 (concentration unit: uM)
difference (concentration: 1): -0.0723
difference (concentration: 2.5): -0.0395
difference (concentration: 5): -0.107
difference (concentration: 10): -0.0707
difference (concentration: 25): -0.0709

Nc1ncn([C@@H]2O[C@H](CO)[C@@H](O)[C@H]2O)c(=O)n1 (concentration unit: uM)
difference (concentration: 1): 0.0691
difference (concentration: 2.5): 0.0657
difference (concentration: 5): 0.123
difference (concentration: 10): 0.125
difference (concentration: 20): 0.109

O=C(c1cc(Cc2n[nH]c(=O)c3ccccc23)ccc1F)N1CCN(C(=O)C2CC2)CC1 (concentration unit: uM)
difference (concentration: 1): -0.0151
difference (concentration: 2.5): -0.0147
difference (concentration: 5): 0.0174
difference (concentration: 10): 0.0357
difference (concentration: 25): 0.0633

CC[C@]1(O)C[C@H]2CN(CCc3c([nH]c4ccccc34)[C@@](C(=O)OC)(c3cc4c(cc3OC)N(C=O)[C@H]3[C@@](O)(C(=O)OC)[C@H](OC(C)=O)[C@]5(CC)C=CCN6CC[C@]43[C@@H]65)C2)C1 (concentration unit: nM)
difference (concentration: 2.5): -0.165
difference (concentration: 10): -0.0783
difference (concentration: 25): -0.00792
difference (concentration: 100): -0.00267
difference (concentration: 250): -0.0899

COc1cccc2c1C(=O)c1c(O)c3c(c(O)c1C2=O)C[C@@](O)(C(=O)CO)C[C@@H]3O[C@H]1C[C@H](N)[C@H](O)[C@H](C)O1 (concentration unit: nM)
difference (concentration: 25): 0.0124
difference (concentration: 100): 0.112
difference (concentration: 250): 0.0484
difference (concentration: 1000): 0.0826
difference (concentration: 2500): 0.218
